High-throughput results: PubChem BioAssay, National Center for Advancing Translational Sciences (NCATS)
L3MBTL1 inh: qHTS Assay for the Inhibitors of L3MBTL1. AlphaScreen L3MBTL1–H3K9me1 peptide binding. Potency, µM (series often up to 57.1 µM), for the others: at the highest dose activity, negative = inhibition, hits mostly inhibitors. hit rate 0.66% among 230,000; note: % is set by controls: 0 for no effect and ±100 for the full control effect; nearly all actives have a fitted effect of over 60% in size
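Displacement of a biotinylated histone H3(1-15) peptide monomethylated at Lys9 (75 nM) from L3MBTL1 (50 nM) was measured by AlphaScreen after a 30 min room-temperature compound incubation; cefsulodin titration served as intraplate control.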
JMJD2A Tudor inh: qHTS Assay for Inhibitors of JMJD2A-Tudor Domain; hit rate 4.4% among 390,000; AlphaScreen JMJD2A-Tudor / H3K4me3 peptide binding; Potency, µM (doses to about 114 µM), for inactives: at the top dose activity change, negative = inhibition, most hits filed as inhibitors; AID 504339, 2011; Lysine-specific demethylase 4A (Homo sapiens), O75164; note: % is set by controls: 0 for no effect and ±100 for the full control effect; nearly all actives have a fitted effect of over 50% in size
Target sequence (O75164 whole entry, looked up, the tested form may be a part): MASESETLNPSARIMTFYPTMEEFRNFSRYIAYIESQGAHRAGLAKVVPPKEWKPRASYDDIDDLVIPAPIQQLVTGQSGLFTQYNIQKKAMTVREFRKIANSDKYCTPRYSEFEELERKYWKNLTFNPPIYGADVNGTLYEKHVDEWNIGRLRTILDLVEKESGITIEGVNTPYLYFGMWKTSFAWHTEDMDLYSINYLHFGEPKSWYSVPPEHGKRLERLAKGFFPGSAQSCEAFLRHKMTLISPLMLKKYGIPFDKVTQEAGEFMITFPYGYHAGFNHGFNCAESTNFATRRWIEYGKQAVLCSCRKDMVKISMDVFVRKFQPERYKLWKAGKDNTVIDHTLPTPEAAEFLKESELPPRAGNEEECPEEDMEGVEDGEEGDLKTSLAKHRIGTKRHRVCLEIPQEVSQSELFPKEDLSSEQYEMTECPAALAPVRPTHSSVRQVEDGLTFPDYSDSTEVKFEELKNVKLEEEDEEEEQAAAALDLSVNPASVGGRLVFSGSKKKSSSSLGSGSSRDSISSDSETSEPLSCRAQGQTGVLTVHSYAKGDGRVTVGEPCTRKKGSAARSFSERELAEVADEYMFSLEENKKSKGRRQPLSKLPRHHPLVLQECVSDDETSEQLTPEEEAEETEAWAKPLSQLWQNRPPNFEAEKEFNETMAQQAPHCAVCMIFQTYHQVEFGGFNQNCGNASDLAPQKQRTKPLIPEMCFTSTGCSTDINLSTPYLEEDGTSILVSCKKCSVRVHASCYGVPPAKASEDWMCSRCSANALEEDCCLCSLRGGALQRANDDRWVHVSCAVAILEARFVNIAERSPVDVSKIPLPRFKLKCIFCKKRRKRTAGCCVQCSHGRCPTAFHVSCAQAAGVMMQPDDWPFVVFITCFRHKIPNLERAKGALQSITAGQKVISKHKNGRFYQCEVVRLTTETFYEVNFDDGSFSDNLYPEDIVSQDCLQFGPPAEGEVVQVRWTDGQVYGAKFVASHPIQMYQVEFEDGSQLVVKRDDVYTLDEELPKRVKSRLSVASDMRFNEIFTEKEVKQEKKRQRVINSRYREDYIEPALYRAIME
HP1b chromo inh: HTS for Inhibitors of HP1-beta Chromodomain Interactions with Methylated Histone Tails | Chromobox protein homolog 1 (Homo sapiens), P83916 | hit rate 0.56% among 390,000 | AlphaScreen HP1-beta / biotin-H3K9me3 peptide binding | AID 540317, 2011 | Potency, µM (titrated, usually from 114 µM), for inactives: top-dose activity change, negative = inhibition, actives largely listed as inhibitors; note: nearly all actives have a fitted effect of over 70% in size
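Compound inhibition of the preformed complex between 50 nM HP1-beta and 50 nM biotinylated H3K9me3 peptide was read by AlphaScreen. Buffer was PBS pH 7.4 with 0.01% Tween-20. Incubations ran 30 min at room temperature, with 10 ug/mL donor/acceptor beads.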
BAZ2B block: qHTS Assay for Inhibitors of BAZ2B; Potency, µM (highest dose often 114 µM), for inactives: top-dose activity change, negative = inhibition, actives largely listed as inhibitors; hit rate 4.4% among 360,000; AlphaScreen BAZ2B-H3K14Ac peptide displacement; note: % is set by controls: 0 for no effect and ±100 for the full control effect; nearly all actives have a fitted effect of over 60% in size
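Protein-peptide AlphaScreen: BAZ2B 50 nM, b-H3K14Ac 50 nM, 1x PBS pH 7.4 + 0.01% Tween-20. Preincubation 30 min RT; cpd 30 min RT (top 110 uM); beads 20 min RT, light-protected.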
G9a inh: qHTS Assay for Inhibitors of Histone Lysine Methyltransferase G9a. hit rate 8.8% among 350,000. Potency, µM (top dose mostly 102 µM), for inactives: at the highest dose activity, negative = inhibition, actives largely listed as inhibitors. Histone-lysine N-methyltransferase EHMT2 (Homo sapiens), Q96KQ7. G9a H3K9 monomethylation, AlphaScreen, 2 h; note: % is set by controls: 0 for no effect and ±100 for the full control effect; nearly all actives have a fitted effect of over 75% in size
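G9a (20 nM) was preincubated 15 min with compound, then reacted 2 h at room temperature with 500 nM biotin-H3K9 peptide and 20 µM SAM. Monomethyl-H3K9 detected by AlphaScreen using anti-H3K9me1 antibody.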
Starred values were filed as active, the others as inactive; u = inconclusive; x = not tested or not shown; ! = not active in a repeat; [ ] = dose if it differs, or a comment. Hits are enriched below; roughly 11% of the tested compounds scored in any of these assays. Calls come from the whole dose curve; as a rule, active = well fitted inhibition curve with a large enough effect; inconclusive = small, poorly fitted or top-dose-only effect; inactive = no such curve, though single readings can be large or run the other way. Potency is the fitted concentration of half-maximal effect.

SMILES | L3MBTL1 inh | JMJD2A Tudor inh | HP1b chromo inh | BAZ2B block | G9a inh
Cc1ccc(N2CCN(/N=C/c3sccc3C)CC2)cc1 | -2% | -31% | -14% | -38% | -22%[59 µM]
CCOC(=O)C1=C(c2ccccc2)NC(SC)=C(C#N)C1c1ccco1 (configuration not stated) | 5% | u | 40% | -33% | 45µM*
O=C(O)CCN1CCc2ccccc2C1c1ccncc1 (configuration not stated) | x | -6% | 46% | -25% | 50µM*
Cc1ccn2c(c1)nc(=O)c1cc(S(=O)(=O)N3CCCCC3)ccc12 | x | -2% | 15%[57 µM] | -9% | 11%
Cc1cc(C=O)c(C)n1-c1cccc(C(=O)O)c1 | 25µM* | -18% | 20% | 79µM* | 40µM*
O=C(/C=C/c1ccco1)Nc1ccc(-c2nc3ccccc3[nH]2)cc1 | 12% | -3% | 6% | u | 40µM*
COc1cccc(CNC(=O)c2ccc(NC(=O)N3CCCCc4ccccc43)cc2)c1OC | x | 2% | 65% | -3% | 15%[59 µM]
COc1ccc(N(Cc2cccs2)C(=O)COc2cccc(C)c2C)cc1 | x | 31% | 55% | 44% | 36%[59 µM]
COc1cccc(CN2CCN(CCCc3ccccc3)C(CCO)C2)c1O (configuration not stated) | 3% | -25% | 49% | -6% | -11%
COc1cc(NC(=O)C2CCN(S(=O)(=O)c3c(C)noc3/C=C/c3c(C)cc(C)cc3C)CC2)cc(OC)c1 | x | -13% | 16%[57 µM] | 0% | 0%[59 µM]
CSc1ncccc1C(=O)Nc1ccccc1N1CCOCC1 | 7% | -11% | 6% | x | x
COc1ccc(CN2C(=O)c3cccnc3C2Nc2cc(Cl)ccc2OC)cc1 (configuration not stated) | u | 20µM* | -23% | 25µM* | u
COc1ccc(-c2ccc3c(N)c(C(=O)c4cccc(OC)c4)sc3n2)cc1 | x | -9% | 69% | -18% | 50µM*
O=C(NCc1ccc(F)cc1)c1c2c(nc3ccccc13)CCN(Cc1ccccc1)C2 | -15% | 7% | 28% | 8% | 45µM*
NS(=O)(=O)c1cccc(C(=O)OCC(=O)NC2CCCc3ccccc32)c1 (configuration not stated) | -28% | -2% | 13% | x | x
Cc1cc(C)cc(OC(C)C(=O)Nc2ccccc2C(=O)NCc2cccnc2)c1 (configuration not stated) | x | -25% | 27% | -29% | 50µM*
O=[N+]([O-])c1ccc(CSc2nc3ccccc3[nH]2)cc1 | 3% | -11% | 21% | -38% | 28µM*
COc1ccc(N=C2S/C(=C\c3ccc(OC(C)C(=O)O)c(OC)c3)C(=O)N2CCc2c[nH]c3ccccc23)cc1 (configuration not stated) | -13% | 40µM* | u | 22µM* | 35µM*
NS(=O)(=O)c1ccc(NC(=O)c2csnn2)cc1 | x | 89µM* | u | -16% | 22µM*
COC(=O)c1ccc(C2/C(=C(\O)c3ccc4c(c3)OCCO4)C(=O)C(=O)N2CCCN2CCOCC2)cc1 (configuration not stated) | x | -5% | 34% | -14% | u
CCc1cccc(C)c1NC(=O)CN1C(=O)c2c(c3ccccc3n2C)C1c1ccc(OC)cc1 (configuration not stated) | x | -16% | 21% | -3% | -2%[59 µM]
Cc1c(Br)c([N+](=O)[O-])nn1CC(=O)Nc1ccc(Cc2ccncc2)cc1 | -6% | -31% | 2% | u | 45µM*
CCN1CCN(C(=O)c2ccc(N3CC4CC(C3)c3cccc(=O)n3C4)c([N+](=O)[O-])c2)CC1 (configuration not stated) | x | -18% | 18% | -14% | 56µM*
Cc1ccc(S(=O)(=O)NCC(=O)N(CC(=O)NC(C)(C)C)Cc2ccc3c(c2)OCO3)cc1 | x | -15% | u | 2% | 22%
CCNc1nc(NCC)nc(C(=O)NN)n1 | 4µM* | 40µM* | 57% | 2.8µM* | 8%[59 µM]
SMILES | L3MBTL1 inh | JMJD2A Tudor inh | HP1b chromo inh | BAZ2B block | G9a inh
O=C(Cc1nnc(-c2cc3ccccc3[nH]2)s1)Nc1cc(C(F)(F)F)ccc1Cl | x | -14% | x | x | x
COc1cc(/C=N/Nc2nc3ccccc3s2)ccc1OC(=O)c1ccccc1F | -1% | u | -17% | u | 9%[59 µM]
CC(c1ccccc1)C1C(C#N)=C(N)OC2=C1C(=O)CC(C)(C)C2 (configuration not stated) | -2% | -21% | 33% | 0% | -2%
COc1ccc(S(=O)(=O)Nc2cccc(-c3ccc4nncn4n3)c2)cc1 | -12% | -15% | 28% | -3% | -38%
O=C(Nc1ccccc1)N1CCN(c2cccc(C(F)(F)F)c2)CC1 | x | -20% | 27% | 13% | 10%
COc1cccc(/C=N/Nc2ncnc3scc(-c4ccccc4)c23)c1O | 32µM* | 45µM* | -1% | 13µM* | u
COCCNC(=O)Nc1cc(C(=O)NCc2ccc(C(C)C)cc2)ccc1N1CCCC1 | x | -12% | 18% | u | -2%[59 µM]
CCC(c1nnnn1Cc1ccc2c(c1)OCO2)N1CCN(c2ccc(OC)cc2)CC1 (configuration not stated) | -28% | u | -42% | 32µM* | 40µM*
O=C(N/N=C/C(Cl)=C/c1ccccc1)c1ccccc1F | x | -27% | -18% | -16% | 32µM*
O=C1NCC(c2ccccc2)C1C(=O)N/N=C\c1ccc(-c2cccc(Cl)c2Cl)o1 (configuration not stated) | x | u | -6% | u | 13µM*
CCCN(C(=O)c1noc2c1COc1ccc(C)cc1-2)c1ccc(Cl)c(Cl)c1 | x | 5% | 67% | -15% | 17%[59 µM]
O=C(CN1CCCCC1)N1CCCc2ccccc21 | x | 2.5µM* | u | 50µM* | u
CCOCCCNC(=S)Nc1ccc(S(N)(=O)=O)cc1 | 7% | -3% | 33% | -24% | 28µM*
COc1ccc(C(=O)CSc2nnc(-c3cnccn3)n2Cc2ccco2)cc1 | -5% | u | 9% | u | u
O=C(NC1CCCC1)C(c1ccc(F)cc1)N(Cc1ccc(F)cc1)C(=O)CCl (configuration not stated) | 6% | -23% | 21% | 8% | 45µM*
O=C(c1cccc(S(=O)(=O)N2CCOCC2)c1)N(Cc1nnc(-c2ccccc2Cl)o1)C1CC1 | -2% | -19% | -3% | -4% | 50µM*
C/C(=N\Nc1ccc(Cl)c(C(=O)O)c1)c1cccc([N+](=O)[O-])c1 | -17% | -22% | 51% | -33% | 16µM*
